Compounds with a hit are over-represented: about 6.6% of the library has one in this group of screens.
TSG101-PTAP inh – blocks PTAP/TSG101 interaction to inhibit HIV-1 budding. Q99816. Fluorescence polarization, FITC-PTAP peptide / Tsg101 binding. Potency, µM (doses to about 115 µM), hits mostly inhibitors. 340,000 tested, under 10 active; active = well fitted inhibition curve with a large enough effect in the main read-out, with a control signal flat, not every such curve was filed as active; inconclusive = small, poorly fitted or top-dose-only effect, or effect the other way, or a change in a side signal; inactive = no such curve, though single readings can be large or run the other way
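Fluorescence polarization binding of Tsg101 binding domain (10 uM final) to FITC-labeled PTAP peptide (50 nM final) in HEPES pH 7.5 buffer with NaCl, Tween 20, EDTA, TCEP. Compounds added before peptide; binding 20 min at RT.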
SW480 rerep – DNA re-replication induction in SW480 cells. SW480 DNA re-replication, Hoechst DNA content imaging, 48 h. Potency, µM (highest dose often 46.1 µM), usual class: activators. hit rate 1.8% among 340,000. AID 624297; note: nearly all actives have a fitted effect of over 55% in size
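Quantitative HTS format with DMSO vehicle controls; 48 hr drug incubation at 37 C, then 40 min Hoechst staining and scanning imager measurement at 405 nm excitation.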
RGS4 inhibitor – blocks human RGS4-accelerated GTP hydrolysis. AID 504845. hit rate 0.039% among 390,000. Transcreener GDP fluorescence polarization, RGS4-accelerated GTP hydrolysis. Potency, µM (titrated, usually from 114 µM), actives largely listed as inhibitors; note: nearly all actives have a fitted effect of over 75% in size
Target sequence (P49798 whole entry, looked up): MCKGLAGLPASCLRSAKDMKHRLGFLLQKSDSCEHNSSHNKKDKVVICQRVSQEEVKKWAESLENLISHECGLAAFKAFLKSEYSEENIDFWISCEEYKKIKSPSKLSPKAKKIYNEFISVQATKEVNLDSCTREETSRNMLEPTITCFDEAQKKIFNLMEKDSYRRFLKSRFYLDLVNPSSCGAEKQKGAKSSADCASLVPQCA
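MLSMR compounds (23 nl, pin-transferred) preincubated 10 min at room temperature with a 500nM (2x) first reagent, then RGS4 at 900nM (2x) plus Transcreener GDP mix added; fluorescence polarization (620/688 nm) read before and after 90 min at 30 °C.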
KB-V1 MDR tox – kills drug-selected multidrug resistant KB-V1 cells | KB-V1 MDR cells viability, CellTiter-Glo, 72 h | Potency, µM (doses to about 46.1 µM), most hits filed as cytotoxic | hit rate 3.4% among 400,000; note: nearly all actives have a fitted effect of over 60% in size
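Luminescent ATP read-out (CellTiter-Glo, 10 min) measures survival of drug-selected KB-V1 MDR cells after 72 h, 37 degrees C compound exposure. Medium: phenol-red-free DMEM, 10% FBS. Values from fitted concentration-response curves.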
MCF10A rereplic – inducers of DNA re-replication in MCF 10A breast cells. hit rate 2.9% among 350,000. Potency, µM (doses to about 46.1 µM), most hits filed as activators. MCF 10A DNA re-replication, Hoechst nuclear intensity, 48 h; note: nearly all actives have a fitted effect of over 50% in size
KB-3-1 tox – KB-3-1 parental cell cytotoxicity. KB-3-1 viability, CellTiter-Glo ATP luminescence, 72 h. Potency, µM (highest dose often 46.1 µM), actives largely listed as cytotoxic. hit rate 1.4% among 400,000. AID 1347075; note: nearly all actives have a fitted effect of over 60% in size
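Viability of parental KB-3-1 cells, measured by CellTiter-Glo luminescence, followed a 72 h incubation at 37 °C with pinned compounds in phenol-red-free DMEM containing 10% FBS.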
Large screens that a line does not name were inactive. Unless noted, calls come from the whole dose curve; as a rule, active = well fitted curve in the direction sought with a large enough effect; inconclusive = small, poorly fitted or top-dose-only effect, or another doubt; inactive = no such curve, though single readings can be large; an effect the other way counts as inactive or inconclusive.

CC/C(=N\NC(=O)CCC(=O)NCc1ccccc1)c1ccc(O)cc1	SW480 rerep inconclusive, MCF10A rereplic inconclusive, KB-3-1 tox 3.3µM
Cc1cccc2cc3c(nc12)SC(=NCC1CCCO1)N(Cc1ccco1)C3 (configuration not stated)	SW480 rerep 5.8µM, RGS4 inhibitor inconclusive, MCF10A rereplic inconclusive
COc1ccc(/C=N/NC(=O)c2cccc(Br)c2)cc1CSc1ccccn1	SW480 rerep inconclusive, KB-V1 MDR tox 11.6µM, MCF10A rereplic 14.6µM, KB-3-1 tox inconclusive
Cc1ccc(C(=O)CSc2nnnn2-c2ccccc2)o1	MCF10A rereplic 0.411µM
CN1CCN(CCCNC(=O)c2cnn(-c3ccc(F)cc3)c2-n2cccc2)CC1	none (no result: TSG101-PTAP inh, SW480 rerep, MCF10A rereplic)
Cc1ccc(-n2c(=O)c3c4c(sc3n(CC(=O)c3ccc(Cl)cc3)c2=O)CCC4)cc1C	KB-V1 MDR tox inconclusive (no result: TSG101-PTAP inh, SW480 rerep, MCF10A rereplic)
c1ccc2c(c1)nnn2Cc1nnc2sc(-c3ccncc3)nn12	none
CCOc1ccc(C(c2c(NC(=O)c3ccco3)sc(C)c2C)N2CCOCC2)cc1 (configuration not stated)	MCF10A rereplic 21µM, KB-3-1 tox inconclusive
Cc1ccc(NC(=O)N2CCc3c(sc4c3CCCC4)C2c2ccccc2)cc1F (configuration not stated)	none (no result: TSG101-PTAP inh, SW480 rerep, MCF10A rereplic)
Cc1cccc(N(C)C(=O)CN(C)S(=O)(=O)c2ccc3[nH]c4c(c3c2)CCCC4)c1	none (no result: TSG101-PTAP inh, SW480 rerep, MCF10A rereplic)
CCCC(=O)Nc1cccc(NC(=O)CN2CCN(c3ccccc3OC)CC2)c1	SW480 rerep inconclusive, KB-V1 MDR tox 2.6µM
CN(C)CCN(C)Cc1ccccc1Sc1cccc2ccccc12	SW480 rerep inconclusive, KB-V1 MDR tox 23.1µM, MCF10A rereplic inconclusive, KB-3-1 tox inconclusive
IC(I)I	none (no result: TSG101-PTAP inh, RGS4 inhibitor, KB-V1 MDR tox, KB-3-1 tox)
COc1ccc2[nH]c3c(NCCC4=CCCCC4)ncnc3c2c1	SW480 rerep inconclusive, KB-V1 MDR tox 9.2µM, MCF10A rereplic 21µM, KB-3-1 tox 3.7µM
NC(=O)c1ccc(NC(=O)c2ccc(COc3ccccc3Br)cc2)cc1	none
CCOc1ccc(OCc2ccc(C(=O)NN=Cc3ccc[nH]3)cc2)cc1	MCF10A rereplic inconclusive, KB-3-1 tox 2.3µM
CCn1c(O)c(C=Nc2ccccc2)sc1=S	none
CC1CN(S(=O)(=O)c2cc(C(=O)NCc3ccncc3)ccc2Cl)CC(C)O1 (configuration not stated)	none
O=C(C[n+]1ccc(/C=C/c2ccccc2)cc1)c1ccc2c(c1)OCCO2	SW480 rerep inconclusive, KB-V1 MDR tox inconclusive, KB-3-1 tox 12µM
S=C1SCN(Cc2ccccc2)CN1Cc1ccccc1	SW480 rerep inconclusive, MCF10A rereplic 33µM
C/C(=N\NC(=O)Cn1c(C)nc2ccccc21)c1cccs1	KB-V1 MDR tox 14.6µM
Cn1c(=O)c2c(-c3ccccc3)n3c(c2n(C)c1=O)C(c1cccc([N+](=O)[O-])c1)Nc1ccccc1-3 (configuration not stated)	KB-V1 MDR tox inconclusive (no result: TSG101-PTAP inh, SW480 rerep, MCF10A rereplic)
O=C(NCCCN1CCN(c2ccc(F)cc2)CC1)c1cnn(-c2ccc(F)cc2)c1-n1cccc1	KB-V1 MDR tox 18µM, KB-3-1 tox inconclusive (no result: TSG101-PTAP inh, SW480 rerep, MCF10A rereplic)
COc1ccc(-c2noc(CSc3nnc(Cc4ccccc4)n3-c3ccc(F)cc3)n2)cc1	KB-V1 MDR tox inconclusive (no result: TSG101-PTAP inh, SW480 rerep, MCF10A rereplic)
Cc1sc(NC(=O)c2ccco2)c(C(c2cccnc2)N2CCCC2)c1C (configuration not stated)	SW480 rerep inconclusive, MCF10A rereplic 21µM
CCN(CC(=O)Nc1ccc(NC(C)=O)cc1)C(=O)COc1ccc2ccccc2c1	none
COc1ccccc1N(CC(=O)N1CCCCCC1)S(C)(=O)=O	SW480 rerep inconclusive, MCF10A rereplic 0.33µM

Compound activity (PubChem)
